# Compound activity: PubChem BioAssay, Broad Institute
# A selection: hits, their analogues and other compounds. The true share with any hit is near 2.5%.
# RAD52 inh: blocks human RAD52 DNA annealing; P43351; inhibition, % at 18.7 µM; recombinant RAD52 DNA annealing, FRET fluorescence; 360,000 compounds, 0.46% hits;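 active means every replicate showing at least 50% inhibition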
# Target sequence (P43351 whole entry, looked up): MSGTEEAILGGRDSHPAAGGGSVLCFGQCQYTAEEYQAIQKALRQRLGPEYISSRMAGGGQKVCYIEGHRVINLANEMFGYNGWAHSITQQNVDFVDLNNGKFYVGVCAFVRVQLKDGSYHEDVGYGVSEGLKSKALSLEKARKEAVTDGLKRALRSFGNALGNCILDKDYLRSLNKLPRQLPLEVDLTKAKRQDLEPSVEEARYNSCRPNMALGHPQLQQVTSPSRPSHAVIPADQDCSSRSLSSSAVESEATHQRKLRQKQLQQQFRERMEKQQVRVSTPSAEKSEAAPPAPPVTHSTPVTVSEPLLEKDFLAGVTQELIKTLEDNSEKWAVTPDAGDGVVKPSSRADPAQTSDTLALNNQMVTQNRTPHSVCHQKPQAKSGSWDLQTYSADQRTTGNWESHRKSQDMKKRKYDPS
# NSD2 inh: inhibitors of human histone methyltransferase NSD2. O96028. NSD2 peptide methylation, AlphaScreen, 120 min. inhibition, % at 12.5 µM. 310,000 compounds, 0.54% hits. AID 743445; in the data active means inhibition above about 50%
# Casp6 inh: blocks human caspase-6 cleavage activity; purified caspase-6, Z-VEID-R110 cleavage fluorescence; inhibition, % at 12.5 µM; 350,000 compounds, 0.53% hits;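 active means mean inhibition across replicates at least about 35%, with every replicate also reaching that limit, limit read from the data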;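 further: 0% = median of neutral control wells and 100% = no fluorescence left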
# rRNA inh HTS: inhibitors of bacterial rRNA selective over humanized ribosomes; GFP signal change (wild-type ribosome), % (no concentration beside the values); E. coli WT GFP vs humanized-ribosome RFP mutants, fluorescence, 24 h; stronger effect = lower value; DMSO median 0, no signal -100; AID 720706; 350,000 compounds, 1.6% hits;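 active means significant combined selectivity score with lowered wild-type GFP, culture density cut under 30%, mutant RFP and density less affected; inactive means any of these conditions unmet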
# AF4-AF9 inh: blocks AF4 peptide binding to human AF9; P42568; inhibition, % at 10 µM; AlphaScreen, biotin-AF4 peptide binding to FLAG-AF9; 350,000 compounds, 0.47% hits;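 active means every replicate reaching a set inhibition limit, whatever the replicate mean, cut at about 25% in these data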;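 further: 0% = plate neutral control median and 100% = total signal loss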
# Numbers without * were called inactive; nt = not tested or not shown; ! = repeats disagree.
SMILES,RAD52 inh,NSD2 inh,Casp6 inh,rRNA inh HTS,AF4-AF9 inh
CCC(=O)Nc1ccc2c(c1)C(=O)N(C)C[C@@H](OC)[C@H](C)CN(Cc1ccccc1F)[C@@H](C)CO2,-17,nt,-1,-7,30*
CN1c2ccc(C#Cc3cccnc3)cc2[C@@H]2[C@@H](CCN2S(=O)(=O)c2cccc(F)c2)[C@H]1CO,-16,nt,0,-9,-2
CN(c1ccccc1)c1ccc(/C=C(\CCC(=O)O)c2nc3ccccc3s2)cc1[N+](=O)[O-],-13,23,38*,-18,0
C/C(=N\N=C1\NC(=O)C(Cc2ccccc2)S1)c1ccccc1 (centres undefined),-6,-26,17,-52*,3
CC(C)CSC1=NSC2=NC(=O)/C(=C\c3coc4ccccc4c3=O)C(=N)N12,nt,12,nt,nt,nt
CN(C)C(=O)c1cc2c(c(-c3cccc(C4=CCCCC4)c3)n1)[C@H](CCO)N([S@@](=O)C(C)(C)C)C2,nt,nt,nt,-3,nt
CCCN(CC(=O)Nc1ccccc1C)C(=O)c1cccc(S(=O)(=O)N2CCc3ccccc3C2)c1,-13,4,-1,-21*,0
C[C@H](CO)N1C[C@H](C)[C@H](CN(C)C(=O)Cc2ccccn2)Oc2cc(C#Cc3ccccc3)ccc2S1(=O)=O,-27,nt,2,-11,2
CN(C)C(=O)C[C@H]1C=C[C@@H](NS(=O)(=O)c2ccccc2)[C@H](CO)O1,-9,nt,3,3,0
Cc1cnc(NC(=O)c2ccc3c(c2)OCCO3)s1,-2,0,36*,-3,-1
Cc1[nH]nc(N2CCCCC2)c1[N+](=O)[O-],nt,5,nt,nt,nt
COCCn1c(SCC(=O)Nc2ccccc2OC)nc2c([nH]c3ccccc32)c1=O,-13,-6,70*,2,-2
O=C1NC(=O)/C(=C\c2ccc(Cl)cc2Cl)N1,-38,0,4,-19*,-2
C[C@H]1CN([C@@H](C)CO)C(=O)c2cc(Br)cnc2O[C@H]1CN(C)C(=O)c1ccccc1,-6,nt,3,-1,-3
O=[N+]([O-])c1cccc(N=NNc2cccc([N+](=O)[O-])c2)c1,-2,-1,nt,-27*,-2
C[C@H](CO)N1C[C@H](C)[C@H](CN(C)Cc2ccc(Cl)c(Cl)c2)Oc2ccc(N(C)C)cc2C1=O,-1,nt,-2,-3,32*
O=C1/C(=C/c2ccccc2F)SC(=S)N1CCC(=O)N1CCCCC1CCO (centres undefined),-2,28,-1,-23*,7
COC(=O)C1=C(C)N(Cc2ccccc2)C(=S)NC1c1cccc(OC)c1 (centres undefined),-12,nt,-3,-29*,nt
COc1ccc(CNCc2cccc(Oc3ccccc3)c2)cc1,5,-4,-1,-25*,1
COc1ccc(S(=O)(=O)Nc2ccc3c(c2)CC(=O)N([C@H](C)CO)C[C@H](C)[C@@H](CN(C)Cc2ccc(C(=O)O)cc2)O3)cc1,nt,nt,nt,-1,0
CN(C)CCCNc1nc2cc(-c3ccc(C(=O)N4CCN(C)CC4)cc3)sc2c(=O)n1C,75*,nt,-47,4,2
Cc1ccc(/C=C(\CCC(=O)O)c2nc3ccccc3s2)cc1[N+](=O)[O-],-12,0,11,-29*,7
CC(C)(Cc1ccc(O)cc1)NC(=O)CC(=O)N/N=C/c1ccc([N+](=O)[O-])cc1,-7,0,4,-17*,0
CCN(c1cccc2ccccc12)S(=O)(=O)c1ccc(Cl)nc1,-4,0,3,-22*,-26
C(=N\N1CCN(c2ccccn2)CC1)/c1cccc2ccccc12,0,5,-1,-21*,27*
SMILES,RAD52 inh,NSD2 inh,Casp6 inh,rRNA inh HTS,AF4-AF9 inh
COC(=O)c1ccc(NC(=O)c2ccc(NS(=O)(=O)c3cccc4cccnc34)cc2)cc1,nt,0,nt,nt,nt
C[C@@H]1CN([C@H](C)CO)C(=O)c2cc(C#Cc3cccnc3)cnc2O[C@H]1CN(C)Cc1ccccc1,-12,nt,-2,-4,-1
C[C@@H](O)C#Cc1ccc([C@H]2[C@H](CO)N3CCCCN(C(=O)c4cccc(F)c4)C[C@@H]23)cc1,-9,nt,-4,2,-7
CCC(=O)Nc1ccc2c(c1)OC[C@@H](C)N(C(=O)COC)C[C@H](C)[C@@H](OC)CN(C)C2=O,nt,nt,nt,-1,nt
CC(=O)Nc1ccc2c(c1)C(=O)N(C)[C@@H]1CC[C@H](CC(=O)NCc3ccc(Cl)cc3)O[C@@H]1CO2,-7,nt,-4,-2,1
CCNC(=S)N1CCCCC1CO (centres undefined),-9,-6,47*,21,-5
